These results are taken from PubChem BioAssay (EPA / NIEHS).

The source made the active and inactive calls. Rule for the calls: active = hit-call score of the fitted dose curve at least 0.9, where 1 is the maximum; inactive = score below 0.9.

Holding throughout (settings): mRNA level, 48 h; actives raise or lower the signal
Read-out in experiment [1]: Tumor necrosis factor receptor superfamily member 6 (Homo sapiens) (UniProt P25445)
Kind of experiment: LTEA_HepaRG_FAS: Life Technologies and Expression Analysis (LTEA) Assay for Fas cell surface death receptor (FAS) using HepaRG (AID 2283447). The gist of the method: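 FAS transcript level was measured by TaqMan qRT-PCR against three housekeeping genes after 48 h chemical exposure. Cells were HepaRG, 0.5% DMSO vehicle, with a top concentration of 100 uM and half-log dilutions over eight points, in duplicate.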

Read-out in experiment [2]: Fatty acid synthase (Homo sapiens) (UniProt P49327)
Kind of experiment: LTEA_HepaRG_FASN: Life Technologies and Expression Analysis (LTEA) Assay for Fatty Acid Synthase (FASN) using HepaRG (AID 2283448). The gist of the method:
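In human HepaRG cultures, 48 h chemical exposure (up to 100 uM, 0.5% DMSO) preceded TaqMan qRT-PCR of FASN.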

Read-out in experiment [3]: Cyclin Dependent Kinase Inhibitor 1A (CDKN1A), CDKN1A (gene 1026)
Put plainly: LTEA_HepaRG_CDKN1A: Life Technologies and Expression Analysis (LTEA) Assay for Cyclin Dependent Kinase Inhibitor 1A (CDKN1A) using HepaRG (AID 2283450). The gist of the method: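 Differentiated HepaRG cells in serum-free induction medium, exposed 48 h in duplicate to eight half-log concentrations up to 100 uM in 0.5% DMSO. mRNA measured by TaqMan qRT-PCR, normalized to ACTB, GAPDH, POLR2A; bidirectional fit versus DMSO.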

Read-out in experiment [4]: Cyclin D1 (CCND1), CCND1 (gene 595)
Put plainly: LTEA_HepaRG_CCND1: Life Technologies and Expression Analysis (LTEA) Assay for Cyclin D1 (CCND1) using HepaRG (AID 2283451). The gist of the method: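 Differentiated HepaRG cells exposed 48 h in serum-free induction medium to eight half-log concentrations from 100 uM top, 0.5% DMSO, duplicates. CCND1 mRNA measured by Fluidigm TaqMan qRT-PCR, normalised to ACTB, GAPDH, POLR2A; bidirectional fit.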

Read-out in experiment [5]: catalase (CAT), CAT (gene 847)
Put plainly: LTEA_HepaRG_CAT: Life Technologies and Expression Analysis (LTEA) Assay for catalase (CAT) using HepaRG (AID 2283452).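 For AC50: TaqMan qRT-PCR signal normalized to ACTB GAPDH and POLR2A housekeeping genes.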 The method in brief: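 Expression of CAT was quantified by TaqMan qRT-PCR with ACTB/GAPDH/POLR2A normalization after 48 h chemical exposure of HepaRG. Eight-point half-log series, top 100 uM, in 0.5% DMSO; gain or loss fitted against vehicle.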

Read-out in experiment [6]: flavin-containing dimethylaniline monooxygenases 3 (FMO3), FMO3 (gene 2328)
Put plainly: LTEA_HepaRG_FMO3: Life Technologies and Expression Analysis (LTEA) Assay for flavin-containing dimethylaniline monooxygenases 3 (FMO3) using HepaRG (AID 2283453). The gist of the method:
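Eight-point concentration-response in serum-free HepaRG cultures (top 100 uM, 0.5% DMSO, 48 h). Read-out: FMO3 mRNA level normalized to three endogenous control genes, fitted bidirectionally versus vehicle.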

Read-out in experiment [7]: Cytochrome P450 (CYP1A1), CYP1A1 (gene 1543)
Kind of experiment: LTEA_HepaRG_CYP1A1: Life Technologies and Expression Analysis (LTEA) Assay for Cytochrome P450 (CYP1A1) using HepaRG (AID 2283454). The method in brief:
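Differentiated human HepaRG cells, after 48 h plating, exposed in duplicate for 48 h in serum-free induction medium to 8 half-log concentrations up to 100 uM in 0.5% DMSO. CYP1A1 mRNA by qRT-PCR, normalized to ACTB/GAPDH/POLR2A; bidirectional fit versus DMSO.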

Read-out in experiment [8]: CFLAR gene, CFLAR (gene 8837)
Put plainly: LTEA_HepaRG_CFLAR: Life Technologies and Expression Analysis (LTEA) Assay for CFLAR gene using HepaRG (AID 2283455). The gist of the method:
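Transcript level by qRT-PCR (normalized to ACTB, GAPDH and POLR2A) after 48 h chemical exposure of HepaRG cells, top concentration 100 uM with half-log steps, 0.5% DMSO vehicle, duplicates; fitted bidirectionally against DMSO baseline.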

Read-out in experiment [9]: Forkhead box O1 (FOXO1), FOXO1 (gene 2308)
Kind of experiment: LTEA_HepaRG_FOXO1: Life Technologies and Expression Analysis (LTEA) Assay for Forkhead box O1 (FOXO1) using HepaRG (AID 2283456). The method in brief: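 FOXO1 transcript quantified by qRT-PCR after 48 h chemical exposure (top 100 uM, half-log steps, 0.5% DMSO) of HepaRG cells, housekeeping-normalized (ACTB/GAPDH/POLR2A). Changes fitted in both directions relative to vehicle.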

Read-out in experiment [10]: growth arrest and DNA damage 45 (GADD45A), GADD45A (gene 1647)
Put plainly: LTEA_HepaRG_GADD45A: Life Technologies and Expression Analysis (LTEA) Assay for growth arrest and DNA damage 45 (GADD45A) using HepaRG (AID 2283458). The gist of the method:
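Eight-point concentration-response in HepaRG cells: 48 h chemical exposure, 0.5% DMSO vehicle, top dose 100 uM. Normalized qRT-PCR mRNA readout with bidirectional fitting relative to DMSO.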

Read-out in experiment [11]: Forkhead box O3 (FOXO3), FOXO3 (gene 2309)
Put plainly: LTEA_HepaRG_FOXO3: Life Technologies and Expression Analysis (LTEA) Assay for Forkhead box O3 (FOXO3) using HepaRG (AID 2283459). The gist of the method: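 FOXO3 transcript measured by qRT-PCR (normalized to ACTB, GAPDH, POLR2A) after 48 h exposure of HepaRG cells in serum-free induction medium. Duplicates, eight half-log concentrations up to 100 uM, 0.5% DMSO; gain or loss fitted against DMSO.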

Read-out in experiment [12]: ABC Transporter (ABCB1), ABCB1 (gene 5243)
Put plainly: LTEA_HepaRG_ABCB1: Life Technologies and Expression Analysis (LTEA) Assay for ABC Transporter (ABCB1) using HepaRG (AID 2283460). The gist of the method: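 ABCB1 transcript level measured by TaqMan qRT-PCR against three housekeeping genes after 48 h chemical exposure of differentiated HepaRG cells. Top concentration 100 uM, half-log steps, eight points, 0.5% DMSO vehicle; bidirectional fit relative to DMSO.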

Read-out in experiment [13]: growth arrest and DNA damage 45 (GADD45B), GADD45B (gene 4616)
Kind of experiment: LTEA_HepaRG_GADD45B: Life Technologies and Expression Analysis (LTEA) Assay for growth arrest and DNA damage 45 (GADD45B) using HepaRG (AID 2283461). The gist of the method:
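Differentiated human HepaRG cells in serum-free induction medium exposed 48 h in duplicate to eight concentrations, top 100 uM, half-log steps, 0.5% DMSO. GADD45B mRNA by TaqMan qRT-PCR, normalized to ACTB, GAPDH, POLR2A; bidirectional fit versus DMSO.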

Read-out in experiment [14]: ABC Transporter (ABCC3), ABCC3 (gene 8714)
Kind of experiment: LTEA_HepaRG_ABCC3: Life Technologies and Expression Analysis (LTEA) Assay for ABC Transporter (ABCC3) using HepaRG (AID 2283462). The method in brief:
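Differentiated human HepaRG cells exposed 48 h in serum-free induction medium, 0.5% DMSO vehicle, 8-point half-log series to 100 uM in duplicate. ABCC3 mRNA by qRT-PCR, normalised to ACTB, GAPDH, POLR2A; bidirectional fit vs DMSO.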

Read-out in experiment [15]: ABC Transporter (ABCB11), ABCB11 (gene 8647)
Kind of experiment: LTEA_HepaRG_ABCB11: Life Technologies and Expression Analysis (LTEA) Assay for ABC Transporter (ABCB11) using HepaRG (AID 2283463). The method in brief: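 ABCB11 transcript levels quantified by TaqMan qRT-PCR against three housekeeping genes after 48 h chemical exposure of HepaRG cultures. Concentrations up to 100 uM in half-log steps, 0.5% DMSO vehicle; both induction and suppression scored.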

Read-out in experiment [16]: Broad substrate specificity ATP-binding cassette transporter ABCG2 (Homo sapiens) (UniProt Q9UNQ0)
Put plainly: LTEA_HepaRG_ABCG2: Life Technologies and Expression Analysis (LTEA) Assay for ABC Transporter (ABCG2) using HepaRG (AID 2283465). The method in brief:
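ABCG2 transcript was quantified by TaqMan qRT-PCR against three housekeeping genes in HepaRG cells. Cells were treated in duplicate for 48 h across an 8-point half-log series up to 100 uM, with 0.5% DMSO vehicle. Gain or loss versus DMSO was fit.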

Read-out in experiment [17]: ATP-citrate lyase (ACLY), ACLY (gene 47)
Kind of experiment: LTEA_HepaRG_ACLY: Life Technologies and Expression Analysis (LTEA) Assay for ATP-citrate lyase (ACLY) using HepaRG (AID 2283466). The method in brief: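 ACLY mRNA quantified by qRT-PCR on Fluidigm arrays against three housekeeping genes, after 48 h chemical treatment of HepaRG cells (top concentration 100 uM, half-log steps, 0.5% DMSO vehicle). Up- or down-regulation fitted relative to DMSO.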

Read-out in experiment [18]: Cyclin D2 (CCND2), CCND2 (gene 894)
Put plainly: LTEA_HepaRG_CCND2: Life Technologies and Expression Analysis (LTEA) Assay for Cyclin D2 (CCND2) using HepaRG (AID 2283449). The gist of the method:
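CCND2 transcript levels, quantified by qRT-PCR and normalised to three housekeeping genes, were fitted bidirectionally against 0.5% DMSO. HepaRG cultures were dosed 48 h in duplicate with an 8-point half-log series up to 100 uM.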

Read-out in experiment [19]: ABC Transporter (ABCC2), ABCC2 (gene 1244)
Put plainly: LTEA_HepaRG_ABCC2: Life Technologies and Expression Analysis (LTEA) Assay for ABC Transporter (ABCC2) using HepaRG (AID 2283464). The method in brief: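 Differentiated HepaRG cells in serum-free induction medium exposed 48 h to eight half-log concentrations up to 100 uM, 0.5% DMSO, in duplicate. ABCC2 mRNA measured by qRT-PCR (TaqMan, Fluidigm), normalized to ACTB, GAPDH and POLR2A. Fitted in both directions against DMSO.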

For orientation: AC50 means the concentration giving half of the maximal activity seen.

Chain of Broad substrate specificity ATP-binding cassette transporter ABCG2 (Homo sapiens) (Q9UNQ0 whole entry, looked up): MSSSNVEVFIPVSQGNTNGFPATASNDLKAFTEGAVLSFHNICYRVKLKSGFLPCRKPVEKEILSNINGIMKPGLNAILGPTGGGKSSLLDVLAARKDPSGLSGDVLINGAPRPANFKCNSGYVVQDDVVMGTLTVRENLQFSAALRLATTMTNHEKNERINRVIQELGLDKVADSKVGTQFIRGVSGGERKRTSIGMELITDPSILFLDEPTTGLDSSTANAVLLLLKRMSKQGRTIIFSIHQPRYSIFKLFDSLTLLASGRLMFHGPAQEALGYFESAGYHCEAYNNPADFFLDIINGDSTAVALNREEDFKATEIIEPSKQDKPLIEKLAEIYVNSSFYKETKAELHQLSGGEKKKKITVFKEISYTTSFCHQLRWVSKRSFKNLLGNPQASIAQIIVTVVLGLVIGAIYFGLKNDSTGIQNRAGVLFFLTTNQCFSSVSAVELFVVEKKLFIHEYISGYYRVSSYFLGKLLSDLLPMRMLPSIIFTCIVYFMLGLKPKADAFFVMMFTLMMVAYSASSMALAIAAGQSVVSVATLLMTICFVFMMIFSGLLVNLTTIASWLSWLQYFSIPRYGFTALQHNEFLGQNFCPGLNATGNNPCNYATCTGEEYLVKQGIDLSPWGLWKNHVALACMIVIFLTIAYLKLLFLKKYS
Chain of Fatty acid synthase (Homo sapiens) (P49327 whole entry, looked up): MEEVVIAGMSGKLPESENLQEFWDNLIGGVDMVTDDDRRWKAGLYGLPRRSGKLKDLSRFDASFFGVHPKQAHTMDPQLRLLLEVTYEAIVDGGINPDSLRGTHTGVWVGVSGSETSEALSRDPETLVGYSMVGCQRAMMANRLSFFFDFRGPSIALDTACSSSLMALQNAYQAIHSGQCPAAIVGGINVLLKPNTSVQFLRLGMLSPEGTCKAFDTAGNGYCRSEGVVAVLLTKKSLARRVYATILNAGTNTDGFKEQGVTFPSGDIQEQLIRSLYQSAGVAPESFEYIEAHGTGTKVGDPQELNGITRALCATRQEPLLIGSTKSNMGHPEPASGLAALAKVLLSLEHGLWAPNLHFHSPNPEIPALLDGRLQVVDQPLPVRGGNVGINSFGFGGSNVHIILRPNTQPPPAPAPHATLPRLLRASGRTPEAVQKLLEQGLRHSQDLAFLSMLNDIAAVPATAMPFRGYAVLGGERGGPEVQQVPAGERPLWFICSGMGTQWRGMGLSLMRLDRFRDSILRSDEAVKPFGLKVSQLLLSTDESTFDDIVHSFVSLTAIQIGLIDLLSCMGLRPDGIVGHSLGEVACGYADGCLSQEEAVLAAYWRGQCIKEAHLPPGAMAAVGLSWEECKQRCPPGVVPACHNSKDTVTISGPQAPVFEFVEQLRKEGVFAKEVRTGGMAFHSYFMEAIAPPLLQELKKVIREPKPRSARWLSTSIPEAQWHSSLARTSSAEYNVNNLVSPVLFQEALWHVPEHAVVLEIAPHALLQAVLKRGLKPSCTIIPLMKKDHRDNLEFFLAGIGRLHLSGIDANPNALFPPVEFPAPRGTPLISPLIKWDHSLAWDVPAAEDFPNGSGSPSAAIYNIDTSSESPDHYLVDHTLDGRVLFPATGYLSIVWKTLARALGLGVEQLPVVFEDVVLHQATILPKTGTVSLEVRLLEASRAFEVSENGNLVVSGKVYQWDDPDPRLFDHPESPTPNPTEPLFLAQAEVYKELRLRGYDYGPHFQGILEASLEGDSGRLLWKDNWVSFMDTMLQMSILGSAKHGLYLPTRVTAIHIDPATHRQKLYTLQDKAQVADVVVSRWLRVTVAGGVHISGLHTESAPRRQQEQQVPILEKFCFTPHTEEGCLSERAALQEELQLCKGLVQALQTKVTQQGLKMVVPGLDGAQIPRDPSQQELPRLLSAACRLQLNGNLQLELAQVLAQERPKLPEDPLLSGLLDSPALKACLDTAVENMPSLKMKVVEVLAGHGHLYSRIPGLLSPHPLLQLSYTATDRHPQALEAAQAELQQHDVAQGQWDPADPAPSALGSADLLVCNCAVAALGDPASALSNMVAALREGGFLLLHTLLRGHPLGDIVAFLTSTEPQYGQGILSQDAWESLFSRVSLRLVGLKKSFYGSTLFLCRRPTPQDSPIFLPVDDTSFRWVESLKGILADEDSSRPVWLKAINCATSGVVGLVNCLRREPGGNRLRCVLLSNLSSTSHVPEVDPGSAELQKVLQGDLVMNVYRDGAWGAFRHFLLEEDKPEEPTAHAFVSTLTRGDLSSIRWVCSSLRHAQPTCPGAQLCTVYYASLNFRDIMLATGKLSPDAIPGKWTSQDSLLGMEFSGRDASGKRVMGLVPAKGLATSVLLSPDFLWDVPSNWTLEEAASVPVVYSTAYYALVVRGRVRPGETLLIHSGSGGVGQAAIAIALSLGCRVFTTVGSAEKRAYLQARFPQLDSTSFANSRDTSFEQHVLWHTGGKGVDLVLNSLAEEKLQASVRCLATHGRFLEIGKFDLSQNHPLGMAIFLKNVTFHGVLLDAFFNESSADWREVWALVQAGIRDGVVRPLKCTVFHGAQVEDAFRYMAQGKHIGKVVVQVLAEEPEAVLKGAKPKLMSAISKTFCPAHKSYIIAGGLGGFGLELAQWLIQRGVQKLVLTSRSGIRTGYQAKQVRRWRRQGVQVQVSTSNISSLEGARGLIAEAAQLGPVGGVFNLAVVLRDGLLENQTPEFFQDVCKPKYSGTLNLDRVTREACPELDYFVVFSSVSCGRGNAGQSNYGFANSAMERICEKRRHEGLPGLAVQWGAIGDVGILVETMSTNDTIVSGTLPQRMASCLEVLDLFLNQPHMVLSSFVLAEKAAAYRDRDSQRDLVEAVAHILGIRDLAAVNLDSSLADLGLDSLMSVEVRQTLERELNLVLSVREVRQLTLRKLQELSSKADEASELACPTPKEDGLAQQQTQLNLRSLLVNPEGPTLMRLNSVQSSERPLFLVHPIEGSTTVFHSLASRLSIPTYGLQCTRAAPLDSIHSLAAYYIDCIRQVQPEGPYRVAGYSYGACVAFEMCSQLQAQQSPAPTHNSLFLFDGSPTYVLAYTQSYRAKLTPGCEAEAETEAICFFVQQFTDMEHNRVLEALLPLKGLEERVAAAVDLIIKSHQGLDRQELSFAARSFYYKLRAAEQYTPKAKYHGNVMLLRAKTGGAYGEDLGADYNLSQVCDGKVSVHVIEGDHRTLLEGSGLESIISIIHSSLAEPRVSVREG

Take `C=CCOC(=O)c1ccccc1C(=O)OCC=C`: the call in [1], in experiment [2], in [3], in [4], in experiment [5] and in experiment [6] was inactive. The result in [8], in experiment [9], in experiment [10], in [11], in [12] and in experiment [13] was inactive. For the same molecule, the molecule was classed as inactive in [14], in [15], in experiment [16] and in experiment [17]. In addition, the AC50 in experiment [7] was 50 µM (active).

Take `CNCc1cc(F)ccc1Oc1ccc(Cl)c(Cl)c1`: the molecule was classed as inactive in experiment [1], in [18], in [7], in experiment [9], in [10] and in [11]. Further, the result in [12], in experiment [14], in experiment [16] and in experiment [17] was inactive. Further, the AC50 is 50 µM (active) in experiment [2]; 20.5 µM (active) in experiment [3]; 82.8 µM (active) in experiment [5]; 93.3 µM (active) in [6]; 91.3 µM (active) in [13]; 75.6 µM (active) in experiment [19].

Consider `Oc1ccc2c(c1)OC[C@@H](N1CCC(O)(c3ccc(F)cc3)CC1)[C@H]2O`, for which the outcome in experiment [1], in experiment [2], in [3], in experiment [4], in [5] and in experiment [6] was inactive. Further, the call in experiment [7], in [8], in experiment [9], in experiment [10], in [11] and in [12] was inactive. The result in [13], in [14], in [15], in experiment [16] and in [17] was inactive.

Turning to `O=c1[nH]cc(F)c(=O)[nH]1`, the AC50 in experiment [1] was 31.3 µM (active); in experiment [3], 35.5 µM (active); in experiment [5] it was 30.7 µM (active); in experiment [6], 36.3 µM (active); in experiment [15], 64 µM (active). The call in [2], in experiment [4], in [7], in [8], in experiment [9] and in experiment [10] was inactive. The result in experiment [11], in experiment [12], in experiment [13], in experiment [14], in [19] and in experiment [16] was inactive. Also, in [17], the result was inactive.

Take `Clc1cc(Cl)c(Cl)cc1Cl`: the outcome in experiment [1], in experiment [2], in [18], in [3], in experiment [5] and in experiment [6] was inactive. The molecule was classed as inactive in [9], in [10], in experiment [11], in experiment [12], in experiment [13] and in experiment [14]. Further, the molecule was classed as inactive in experiment [19], in experiment [16] and in experiment [17]. Also, the AC50 in [7] was 50 µM (active).

For the molecule `CCCCCCC(=O)OCC`, the molecule was called inactive in [1], in [2], in experiment [3], in [4], in experiment [5] and in [6]. For the same molecule, the result in experiment [8], in experiment [9], in experiment [10], in experiment [11], in experiment [12] and in experiment [13] was inactive. Moreover, the outcome in experiment [14], in experiment [15], in experiment [16] and in experiment [17] was inactive. Also, the AC50 in [7] was 33.1 µM (active).

On to `COc1ccc2c(c1)c(CC(=O)O)c(C)n2C(=O)c1ccc(Cl)cc1`, for which the result in experiment [1], in experiment [2], in experiment [18], in [3], in experiment [5] and in experiment [6] was inactive. Also, the outcome in experiment [7], in [9], in experiment [10], in [11], in experiment [12] and in experiment [13] was inactive. The outcome in experiment [14], in experiment [16] and in experiment [17] was inactive.
